In the library only some 7% were active in any assay of this set; here they are far more common.
proKLK7 act = activators of human kallikrein-7 zymogen; P49862; purified proKLK7, EDANS-DABCYL substrate fluorescence; 100% is mature enzyme control, 0% vehicle; activation, % at 7 µM; actives 0.9% (n = 370,000);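 active = activation above the mean of all tested compounds plus 3 SD, computed per campaign excluding outliers beyond control limits, cut at about 13% in these data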
ADAM17 inh = inhibitors of human ADAM17; P78536; recombinant ADAM17, EDANS/DABCYL FRET peptide cleavage; inhibition, % at 6.95 µM; actives 0.83% (n = 370,000);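 active = inhibition above the mean of compounds lying between control limits plus 3 SD, set per campaign, cut at about 8.5% in these data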;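 note: 0% = DMSO-only wells as the low control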
NR3A LBD binder = NR3A (human) ligand-binding domain modulation; NR3A LBD differential scanning fluorimetry, Tm shift; 0% = protein alone, 100% = glycine-bound protein; actives 2.5% (n = 340,000); Tm shift relative to glycine control, % at 25 µM;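 active = melting temperature shift of at least 10% of the positive control shift, at one fixed dose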
ADAM10 inh = inhibits human ADAM10 | O14672 | recombinant ADAM10, EDANS/DABCYL FRET peptide cleavage, 3 h | inhibition, % at 7 µM | actives 0.62% (n = 370,000) | AID 720582;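 active = inhibition above a per-campaign cutoff equal to the mean of compounds falling between control-based bounds plus 3 SD, cut at about 20% in these data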;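 note: 0% = DMSO wells while the 100% control is not disclosed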
rCAG RNA binder = molecules binding r(CAG) RNA repeats. r(CAG) RNA repeat, TO-PRO-1 dye displacement fluorescence. inhibition, % at 3 µM. actives 1.3% (n = 370,000);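 active = inhibition above the plate cutoff, the mean of all test compounds on that plate plus 3 SD, cut at about 35% in these data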;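 note: 0% = DMSO alone and 100% = 100 µM mitoxantrone as full dye displacement; higher means more dye released from RNA so lower well fluorescence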
AHR activator = activators of human aryl hydrocarbon receptor; P35869; AHR-responsive luciferase reporter cells, luminescence; activation, % at 5 µM; actives 2.5% (n = 320,000); in the data active = activation above about 47%;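 note: 0% = vehicle wells and 100% = reference agonist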
ADAM10 confirm = confirmation of inhibitors of human ADAM10; shares compounds with ADAM10 inh; ADAM10 QFRET peptide cleavage, EDANS fluorescence; inhibition, % at 6.95 µM; actives 1% (n = 2,100); AID 743208;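 active = inhibition above about 20% chosen separately for each screening run, limit read from the data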;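 note: 0% = DMSO wells and 100% = marimastat wells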
ADAM17 ctr = inhibits human ADAM17 in ADAM10 exosite counter-screen; shares compounds with ADAM10 inh; actives 0.5% (n = 2,100); ADAM17 QFRET peptide cleavage, EDANS fluorescence; inhibition, % at 6.95 µM;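 active = mean triplicate inhibition above the solvent-only control wells' mean plus 3 SD, cut at about 12% in these data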;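 note: 0% = DMSO wells and 100% = marimastat wells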
ADAM10 counter = counter-screen for ADAM17 exosite inhibitors: inhibitors of human ADAM10; shares compounds with ADAM17 inh; recombinant ADAM10, EDANS/DABCYL FRET peptide cleavage, 3 h; inhibition, % at 6.95 µM; actives 47% (n = 2,900);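 active = mean inhibition over the triplicate runs exceeds the activity threshold set in the earlier primary screen, cut at about 20% in these data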;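 note: 0% = DMSO wells and 100% = marimastat wells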
ADAM17 confirm = confirmation of inhibitors of human ADAM17; inhibition, % at 6.95 µM; shares compounds with ADAM17 inh; recombinant ADAM17, EDANS/DABCYL QFRET peptide cleavage; actives 65% (n = 2,900); AID 743257;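 active = mean inhibition across replicates above the hit cutoff set in the primary screen, cut at about 8.5% in these data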;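 note: 0% = DMSO wells and 100% = marimastat wells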
The depositor's hits bear a star; . = no result shown.

SMILES	proKLK7 act	ADAM17 inh	NR3A LBD binder	ADAM10 inh	rCAG RNA binder	AHR activator	ADAM10 confirm	ADAM17 ctr	ADAM10 counter	ADAM17 confirm
COc1ccc(C(=O)NC(=S)Nc2ccc(Cc3ccncc3)cc2)cc1	0.4	9.0*	4.4	35.6*	-5.5	-2.1	3.3	0.7	23.0*	11.5*
C[C@@H]1CN([C@@H](C)CO)C(=O)Cc2cc(NC(=O)Nc3ccc(C(F)(F)F)cc3)ccc2O[C@@H]1CN(C)S(=O)(=O)c1ccc(Cl)cc1	0.1	15.0*	14.0*	35.2*	16.8	7.9	9.3	3.1	51.4*	27.2*
COc1ccc(-n2c(COc3ccccc3)nnc2SCC(=O)Nc2ccccc2-c2ccccc2)cc1	0.3	10.6*	.	20.4*	6.2	.	6.0	2.5	24.3*	13.4*
COC(=O)[C@]12C[C@H](CC(=O)NCc3ccccc3)C(=O)N(Cc3cccc4ccccc34)C1=C[C@H](C(C)(C)C)O[C@@H]2C	-0.1	7.6	.	16.2	5.5	.	.	.	.	.
O=[N+]([O-])c1ccc(O)c(/C=N/Nc2ccccn2)c1	-0.3	30.1*	-6.4	23.8*	2.4	3.9	29.4*	31.4*	48.5*	53.5*
O=C(OCc1cn(Cc2ccc(F)cc2)nn1)N1CCOCC1	-0.5	-2.4	.	-19.7	2.3	.	.	.	.	.
COc1ccc(C(c2c[nH]c3ccccc23)c2c[nH]c3ccccc23)cc1O	-0.9	11.4*	.	30.9*	10.5	28.0	12.7	4.0	42.6*	20.2*
CCCN1CCc2c(sc3nc(SC)n(-c4ccccc4)c(=O)c23)C1	-7.8	-40.4	1.2	-92.1	32.5	-2.9	.	.	.	.
CC(C)(C)C1CCc2nc(NC(=O)Cc3cn4ccsc4n3)sc2C1 (centres undefined)	0.8	19.5*	-4.3	22.6*	3.9	0.6	3.0	1.5	21.1*	9.7*
COc1ccc(Cl)cc1-c1n[nH]c(=S)n1C1CCCCC1	-0.7	8.7*	1.5	28.8*	6.6	13.6	0.0	0.1	34.4*	21.2*
COC(=O)[C@]12C[C@H](CC(=O)N3CCC(c4ccccc4)CC3)C(=O)N(Cc3ccco3)C1=C[C@H](COCc1ccccc1)O[C@@H]2C	0.5	3.0	.	3.8	10.4	.	.	.	.	.
COC(=O)[C@@H]1C[C@@H]2CC[C@@H](O)C[C@@H]2N1Cc1ccccc1OS(=O)(=O)c1ccc(C)cc1	-0.3	-1.1	0.8	-4.2	7.2	1.4	.	.	.	.
CC(C)Oc1ccc(CNC(=O)CC(c2ccccc2)c2cc(Cl)ccc2O)cc1 (centres undefined)	-0.1	15.5*	9.5	24.7*	7.7	-1.3	7.7	3.4	33.0*	15.5*
COc1cccc(C(=O)NC(=S)Nc2ccc(N3CCCC3)cc2)c1	0.2	12.5*	-16.9	32.2*	11.3	18.4	5.7	2.0	14.2	10.8*
COc1ccc(CNS(=O)(=O)/C=C/c2ccc(OC)cc2CNC(=O)OC(C)(C)C)cc1	-0.3	9.4*	.	11.3	-0.5	.	.	.	23.5*	9.7*
CC(C)[C@@H](C)/C=C/[C@@H](C)[C@H]1CC[C@@H]2[C@]1(C)CCC1[C@]23C=C[C@]2(C[C@@H](O)CC[C@]12C)N(c1cnccn1)O3 (some centres undefined)	-0.4	5.2	.	1.2	2.0	.	.	.	.	.
Cc1nnc(NC(=O)c2cccc(F)c2)s1	-0.5	2.9	-0.1	-2.2	3.0	0.7	.	.	.	.
Cc1ccc(-n2c(SCC(=O)Nc3cccc(S(N)(=O)=O)c3)nc3ccccc32)cc1	-0.1	11.9*	-2.5	20.0*	14.0	0.4	11.4	3.8	26.5*	14.2*

Source: PubChem BioAssay (several laboratories)
